Measurements taken from PubChem BioAssay (NCATS).
Inconclusive results are not listed. Entries that show only a call come without a potency. Active and inactive are the calls of the source. Calls come from the whole dose curve; as a rule, active = well fitted curve in the direction sought with a large enough effect; inconclusive = small, poorly fitted or top-dose-only effect, or another doubt; inactive = no such curve, though single readings can be large; an effect the other way counts as inactive or inconclusive.

How the values were obtained:
[1] = qHTS of pediatric cancer cell lines to identify multiple opportunities for drug repurposing: Primary screen for A673 cells (AID 1347092); note: nearly all actives have a fitted effect of over 45% in size; note: potency is the fitted concentration of half-maximal effect
Method in brief: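 Titration-based qHTS on A673 cells: MIPE compounds spanned 11 points (0.78 nM to 46 µM final), NPC compounds 8 points (0.59 nM to 46 µM final). Viability after 48 h was measured by ATP luminescence.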

[2] = qHTS of pediatric cancer cell lines to identify multiple opportunities for drug repurposing: Primary screen for SK-N-MC cells (AID 1347093); note: potency is the fitted concentration of half-maximal effect
Method in brief: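 Metabolically active cells were quantified by ATP-dependent luminescence (CellTiter-Glo, 15 min at room temperature) following 48 h treatment. Cells had been plated at 500-1,000 per well and settled for 5 h beforehand.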

[3] = qHTS of pediatric cancer cell lines to identify multiple opportunities for drug repurposing: Primary screen for BT-37 cells (AID 1347094); note: potency is the fitted concentration of half-maximal effect
Method in brief: (§1)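 Primary screen of approved and investigational compounds on cells in growth media at 37 degrees C, 5% CO2. MIPE set at 11-point and NPC set at 8-point dilutions; viability scored by ATP-based luminescence at 48 hours.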

[4] = qHTS of pediatric cancer cell lines to identify multiple opportunities for drug repurposing: Primary screen for U-2 OS cells (AID 1347096); note: nearly all actives have a fitted effect of over 50% in size; note: potency is the fitted concentration of half-maximal effect
Method in brief: (§2)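 Viability after 48 h compound treatment at 37C, 500-1,000 cells/well, read as ATP luminescence with CellTiter-Glo. Primary screens used 11-point (MIPE, 0.78 nM-46 µM) or 8-point (NPC, 0.59 nM-46 µM) final concentrations; follow-up screens used 11-point dilutions.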

[5] = qHTS of pediatric cancer cell lines to identify multiple opportunities for drug repurposing: Primary screen for Saos-2 cells (AID 1347097); note: potency is the fitted concentration of half-maximal effect; nearly all actives have a fitted effect of over 40% in size
Method in brief: as §1

[6] = qHTS of pediatric cancer cell lines to identify multiple opportunities for drug repurposing: Primary screen for SK-N-SH cells (AID 1347098); note: nearly all actives have a fitted effect of over 65% in size; note: potency is the fitted concentration of half-maximal effect
Method in brief: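 Cells (500-1,000/well) rested 5 h, then received compounds for 48 h; metabolically active cells were measured by CellTiter-Glo luminescence. Final concentrations spanned up to 46 µM (MIPE, 11-point) or 0.59 nM-46 µM (NPC, 8-point) in primary screens, 11-point in follow-ups.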

[7] = qHTS of pediatric cancer cell lines to identify multiple opportunities for drug repurposing: Primary screen for SJ-GBM2 cells (AID 1347091); note: potency is the fitted concentration of half-maximal effect
Method in brief: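 Viability measured as metabolically active cells via CellTiter-Glo luminescence following 48 hours of compound exposure, 11-point dilutions in confirmatory testing. 500-1,000 cells/well plated 5 hours before dosing; controls were DMSO and 2.3 µM bortezomib.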

[8] = qHTS of pediatric cancer cell lines to identify multiple opportunities for drug repurposing: Primary screen for NB-EBc1 cells (AID 1347095)
Method in brief: as §1

[9] = qHTS of pediatric cancer cell lines to identify multiple opportunities for drug repurposing: Primary screen for NB1643 cells (AID 1347099); note: nearly all actives have a fitted effect of over 50% in size; note: potency is the fitted concentration of half-maximal effect
Method in brief: as §1

[10] = qHTS of pediatric cancer cell lines to identify multiple opportunities for drug repurposing: Primary screen for LAN-5 cells (AID 1347100); note: potency is the fitted concentration of half-maximal effect
Method in brief: as §2

Compound: CC(=O)[C@]1(O)Cc2c(O)c3c(c(O)c2[C@@H](O[C@H]2C[C@H](N)[C@H](O)[C@H](C)O2)C1)C(=O)c1ccccc1C3=O
- Potency [1]: 0.422 µM (active)
- Potency [2]: 0.237 µM (active)
- Potency [3]: 0.174 µM (active)
- Potency [4]: 6.68 µM (active)
- Potency [5]: 3.35 µM (active)
- Potency [6]: 0.433 µM (active)

Compound: CN(C)CCCN1c2ccccc2Sc2ccc(C(F)(F)F)cc21
- Potency [4]: inactive

Compound: CCCCNc1c(C(=O)OCC)c(C)nc2c1cnn2CC
- Potency [7]: inactive
- Potency [3]: inactive
- Potency [8]: inactive
- Potency [4]: inactive
- Potency [9]: inactive

Compound: C[C@]12CC[C@@H]3c4ccc(O)cc4C[C@@H](CCCCCCCCCS(=O)CCCC(F)(F)C(F)(F)F)[C@H]3[C@@H]1CC[C@@H]2O (stereo partly drawn)
- Potency [1]: inactive
- Potency [2]: 9.44 µM (active)
- Potency [3]: inactive
- Potency [8]: inactive
- Potency [4]: inactive
- Potency [9]: inactive
- Potency [10]: inactive

Compound: COCC(=O)O[C@]1(CCN(C)CCCc2nc3ccccc3[nH]2)CCc2cc(F)ccc2[C@@H]1C(C)C
- Potency [5]: 26.6 µM (active)
- Potency [6]: 19.4 µM (active)
- Potency [9]: inactive

Compound: CN1C[C@H](C(=O)N[C@]2(C)O[C@@]3(O)[C@@H]4CCCN4C(=O)[C@H](Cc4ccccc4)N3C2=O)C[C@@H]2c3cccc4[nH]cc(c34)C[C@H]21
- Potency [3]: inactive
- Potency [8]: inactive
- Potency [4]: inactive
- Potency [6]: 30.7 µM (active)
- Potency [9]: inactive
- Potency [10]: inactive

Compound: c1cc(CN2CCCCC2)cc(OCCCNc2nc3ccccc3s2)c1
- Potency [8]: inactive
- Potency [6]: 24.4 µM (active)

Compound: C(=C\c1ccccc1)/CN1CCN(C(c2ccccc2)c2ccccc2)CC1
- Potency [3]: inactive
- Potency [4]: inactive
- Potency [6]: inactive
- Potency [9]: inactive
- Potency [10]: inactive

Compound: CCCC(C(=O)OCCN(CC)CC)(c1ccccc1)c1ccccc1
- Potency [3]: 30.9 µM (active)
- Potency [6]: 19.4 µM (active)
- Potency [10]: inactive

Compound: Fc1ccc(C(c2ccc(F)cc2)N2CCN(C/C=C/c3ccccc3)CC2)cc1
- Potency [9]: inactive

Compound: COc1cc2c(cc1OC)-c1cc(=Nc3c(C)cc(C)cc3C)n(C)c(=O)n1CC2
- Potency [7]: 16.8 µM (active)
- Potency [2]: 4.22 µM (active)
- Potency [4]: inactive

Compound: OC(CCN1CCCCC1)(c1ccccc1)C1CCCCC1 (stereo not drawn)
- Potency [1]: inactive
- Potency [2]: inactive
- Potency [8]: inactive
- Potency [4]: inactive
- Potency [9]: inactive
- Potency [10]: inactive

Compound: CCC(=O)c1ccc2c(c1)N(CCCN(C)C)c1ccccc1S2
- Potency [8]: inactive
- Potency [4]: inactive

Compound: COC(=O)C1=C(C)NC(C)=C(C(=O)OCCN(C)Cc2ccccc2)C1c1cccc([N+](=O)[O-])c1 (stereo not drawn)
- Potency [9]: 21.1 µM (active)

Compound: CCCCCCCC/C=C\CCCCCCCC(=O)NCc1ccc(O)c(OC)c1
- Potency [1]: 2.66 µM (active)
- Potency [3]: inactive
- Potency [4]: inactive
- Potency [6]: inactive

Compound: CN(C)CCCN1c2ccccc2Sc2ccccc21
- Potency [2]: inactive
- Potency [4]: inactive
- Potency [9]: inactive
- Potency [10]: inactive

Compound: CC(C)COCC(CN(Cc1ccccc1)c1ccccc1)N1CCCC1 (stereo not drawn)
- Potency [1]: 26.6 µM (active)
- Potency [2]: 16.8 µM (active)
- Potency [3]: 27.6 µM (active)
- Potency [6]: 27.3 µM (active)
- Potency [9]: 29.9 µM (active)

Compound: CCN(CC)CCCN(c1ccccc1)C1Cc2ccccc2C1
- Potency [3]: inactive
- Potency [8]: inactive
- Potency [4]: inactive

Compound: CCc1cccc(N(C)C(N)=Nc2cccc3ccccc23)c1
- Potency [7]: inactive
- Potency [8]: inactive
- Potency [9]: inactive
- Potency [10]: inactive

Compound: OCCN1CCN(CC/C=C2/c3ccccc3Sc3ccc(C(F)(F)F)cc32)CC1
- Potency [7]: 21.1 µM (active)
- Potency [8]: inactive
- Potency [10]: 23.7 µM (active)

Compound: COCCOC(=O)C1=C(C)NC(C)=C(C(=O)OC(C)C)C1c1cccc([N+](=O)[O-])c1 (stereo not drawn)
- Potency [4]: inactive
- Potency [6]: inactive
- Potency [9]: inactive

Compound: CC1=C(C)C(=O)C(CCCCC#CCCCC#CCO)=C(C)C1=O
- Potency [7]: inactive
- Potency [3]: inactive
- Potency [8]: inactive
- Potency [4]: inactive

Compound: Cc1nc2ccccn2c(=O)c1CCN1CCC(C(=O)c2ccc(F)cc2)CC1
- Potency [7]: inactive
- Potency [3]: inactive
- Potency [8]: inactive
- Potency [4]: inactive
- Potency [6]: inactive
- Potency [9]: inactive
- Potency [10]: inactive
